Screens as filed in PubChem BioAssay.
TDP1 cell CPT: growth inhibition of DT40 Tdp1-/-;hTDP1 cells with camptothecin (screen for TDP1 inhibitors) | chicken DT40 Tdp1-/-;hTDP1 cells + 20 nM CPT, ATP luminescence, 48 h | Potency, µM (top dose mostly 46.2 µM), without a hit: top-dose activity change, negative = growth inhibition, hits mostly inhibitors | 420,000 compounds, 12% hits | AID 686979; note: nearly all actives have a fitted effect of over 55% in size
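Chicken DT40 Tdp1-/- cells complemented with human TDP1, 400 cells/well, exposed to compounds plus 20 nM camptothecin for at least 48 h at 37 C; viability read as ATP content by CellTiter-Glo luminescence.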
DT40 TDP1 no CPT: qHTS for Inhibitors of human tyrosyl-DNA phosphodiesterase 1 (TDP1): qHTS in cells in absence of CPT; 420,000 compounds, 15% hits; DT40 Tdp1-/- hTDP1 cells, no CPT, ATP luminescence, 48 h; Potency, µM (top dose mostly 46.2 µM), without a hit: at the top dose activity change, negative = growth inhibition, most hits filed as inhibitors; note: nearly all actives have a fitted effect of over 55% in size
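Camptothecin absent (DMSO only). Human TDP1-complemented DT40 knockout cells, 400 cells/well, 37 °C for minimum 48 hr; ATP measured via CellTiter-Glo, 30 min dark incubation, luminescence.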
KAT2A inh: inhibitors of human GCN5L2 histone acetyltransferase; GCN5L2 HAT assay, ThioGlo1 CoA-SH fluorescence; Potency, µM (highest dose often 58.9 µM), inactives show at the top dose activity change, negative = inhibition, most hits filed as inhibitors; 390,000 compounds, 0.21% hits; AID 504327
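Preincubate 20nM GCN5L2 with compound 15 min, RT → add 50uM ThioGlo1 + 75uM H3(1-25) + 70uM acetyl-CoA → read fluorescence 0 and 20 min. Primary qHTS; fluorescent artifacts likely.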
PLK1 PBD block: blocks phosphopeptide binding to human PLK1 polo-box domain | Plk1 PBD binding of FITC phosphopeptide, fluorescence polarization | AID 720504 | P53350 | Potency, µM, inactives show max response, negative = inhibition, hits mostly inhibitors | 360,000 compounds, 2.8% hits; note: series mostly up to about 57 µM; nearly all actives have a fitted effect of over 65% in size
Target sequence (P53350 whole entry, looked up, the tested form may be a part): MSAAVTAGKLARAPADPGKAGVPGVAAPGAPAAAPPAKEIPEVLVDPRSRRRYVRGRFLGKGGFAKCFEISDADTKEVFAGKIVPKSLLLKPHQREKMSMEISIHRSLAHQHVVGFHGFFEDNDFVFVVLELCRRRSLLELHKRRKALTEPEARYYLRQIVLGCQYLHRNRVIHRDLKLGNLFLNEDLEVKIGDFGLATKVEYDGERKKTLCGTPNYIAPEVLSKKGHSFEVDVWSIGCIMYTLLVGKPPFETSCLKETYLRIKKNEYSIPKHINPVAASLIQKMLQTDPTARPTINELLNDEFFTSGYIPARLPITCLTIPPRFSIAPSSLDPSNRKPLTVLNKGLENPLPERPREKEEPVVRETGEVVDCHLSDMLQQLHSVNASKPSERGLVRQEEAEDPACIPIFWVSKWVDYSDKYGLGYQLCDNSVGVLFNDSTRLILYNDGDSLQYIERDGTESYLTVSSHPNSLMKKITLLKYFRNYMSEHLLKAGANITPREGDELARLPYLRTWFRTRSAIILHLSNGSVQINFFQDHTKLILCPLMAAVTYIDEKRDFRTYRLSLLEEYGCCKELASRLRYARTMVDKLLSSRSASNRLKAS
TDP1 block: blocks human tyrosyl-DNA phosphodiesterase 1 | Potency, µM (doses to about 130 µM), inactives show top-dose activity change, negative = inhibition, usual class: inhibitors | AID 485290 | recombinant TDP1, AlphaScreen DNA substrate cleavage | 350,000 compounds, 0.28% hits | Q9NUW8; note: nearly all actives have a fitted effect of over 40% in size
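Compounds were preincubated with Tdp1 (1 nM final) for 15 min at room temperature before substrate (15 nM final) started a 5 min reaction; beads (10 ug/ml final) were then added for 10 min before AlphaScreen detection.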
VDR inh: vitamin D3 receptor (human) inhibition; VDR-SRC2-3 peptide fluorescence polarization, 2 h; Potency, µM, for inactives: max response, negative = inhibition, most hits filed as inhibitors; 400,000 compounds, 0.93% hits; P11473
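Measured by FP: displacement of SRC2-3 coactivator peptide from VDR by library compounds, following a two-hour ambient incubation.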
An asterisk follows results filed as active; u = inconclusive; x = no result shown; ! = not confirmed by another sample; [ ] = another dose, or the depositor's remark. In the library only some 18% were active in any assay of this set; here they are far more common. Calls come from the whole dose curve; as a rule, active = well fitted curve in the direction sought with a large enough effect; inconclusive = small, poorly fitted or top-dose-only effect, or another doubt; inactive = no such curve, though single readings can be large; an effect the other way counts as inactive or inconclusive. % is set by controls: 0 for no effect and ±100 for the full control effect; potency is the fitted concentration of half-maximal effect.

SMILES | TDP1 cell CPT | DT40 TDP1 no CPT | KAT2A inh | PLK1 PBD block | TDP1 block | VDR inh
Clc1ccc2nc(-c3cccc(SC4CCCCC4)c3)c(NCc3ccccc3)n2c1 | 16µM* | u | -10% | -7% | 0% | -22%
CCOC(=O)Cn1c2ccc(F)cc2c2nc(C)sc21 | -12% | 14% | 3% | -7% | 1% | u
CCOC(=O)C1=CC[C@@H](c2ccccc2)N(S(=O)(=O)c2ccc(C)cc2)[C@H]1c1ccc(C#N)cc1 | 12µM* | 9.2µM* | x | -8% | x | x
Cc1ccc(C(=O)N2CC3(C(C)C)CN(C(=O)c4ccc(C)cc4)CC(C(C)C)(C2)C3=O)cc1 | u | 15µM* | -2% | -3% | 6% | 1%
Cc1ccc(S(=O)(=O)NCCC(=O)N2CCC(Cc3ccccc3)CC2)cc1 | 15µM* | 21µM* | -7% | 1% | x | -2%
Cc1oc2c(C)c3oc(=O)c(CCC(=O)N4CCCCC4)c(C)c3cc2c1C | 15µM* | 10µM* | -12% | x | 2% | 7%
CC(=O)c1ccc(NC(=O)COCc2cc(-c3ccco3)on2)cc1 | u | u | -6% | x | 7% | 28%
Cc1cccc(N(C)C(=O)C2CCC(CNS(=O)(=O)c3cccc4nsnc34)CC2)c1 (centres undefined) | u | -29% | -4% | x | 5% | -17%
CCc1ccc2oc(-c3cccc(NC(=O)C(C)(C)Oc4ccc(Br)cc4)c3)nc2c1 | x | x | -7% | x | 6% | 5%
CCNc1nc(NCC)n2c(SCC(=O)Nc3cccc(Cl)c3)nnc2n1 | u | u | -15% | -4% | x | -7%
Cc1ccc(Sc2c(C(=O)Nc3ccc(F)cc3F)c(C(F)(F)F)nn2C)cc1 | 18µM* | u | -12% | -10% | -5% | 16%
COc1cccc(CN(C)CC(=O)N2CCN(S(=O)(=O)c3ccccc3)CC2)c1 | -6% | -22% | x | 0% | x | x
COCCNC(=O)/C(C#N)=C/c1c(F)cccc1Cl | u | 10µM* | -8% | -12% | 3% | -9%
CCOc1ccc(OCC)c(NC(=O)CN(c2ccc(OC)cc2)S(=O)(=O)c2c(C)noc2C)c1 | u | u | -24% | 7% | 5% | 19%
CN1CCN(S(=O)(=O)c2ccc(NC(=S)NC(=O)c3ccc(Cl)cc3)cc2)CC1 | u | u | -8% | 19µM* | 11% | -16%
CCOc1ccc(NC(=O)COC(=O)c2cc(S(=O)(=O)N3CCCC3)ccc2C)cc1 | 21µM* | u | -7% | -1% | 0% | 16%
CCOC(=O)c1c(NC(C)=O)sc2c(O)cccc12 | 6% | 0% | -2% | 1% | -6% | 10%
O=S1(=O)C2CC3CCC2(CN1Cc1cccc(F)c1)O3 (centres undefined) | x | x | x | x | 0% | 0%
CCCCNc1nc(-c2ccccc2)c(C(=O)OCC)cc1C#N | u | 23µM* | -13% | -9% | x | 1%
CC(=O)OC(/C(O)=C(\C#N)c1nc2ccccc2[nH]1)c1ccccc1 (centres undefined) | u | 18µM* | -4% | -6% | 4% | 1%
O=C(Nc1ccc(C2=NCCN2)cc1)c1ccc(Cl)c(C(=O)Nc2ccc(C3=NCCN3)cc2)c1 | x | x | 0% | x | 9% | x
O=C(c1ccc(=O)[nH]c1)N(c1ccccc1)C(CCc1ccccc1)c1nc2ccccc2[nH]1 (centres undefined) | -27% | u | x | -1% | x | x
COc1cccc(-c2nc3c(c(=O)[nH]c(=O)n3Cc3ccccc3)n2CCO)c1OC(F)F | 12% | -2% | -10% | -11% | 3% | -6%
Cn1c(SCC(=O)N2CCCc3ccccc32)nc2cccnc21 | u | u | 2% | -6% | 1% | u
O=c1c2sc3ccccc3c2n(Cc2cccc(Cl)c2)c(=O)n1Cc1ccccc1 | 13µM* | u | 0% | x | 3% | -15%
SMILES | TDP1 cell CPT | DT40 TDP1 no CPT | KAT2A inh | PLK1 PBD block | TDP1 block | VDR inh
C[C@]1(OC(=O)/C=C\c2ccccc2)C[C@@H](O)[C@@]2(O)C=CO[C@@H](O[C@H]3O[C@@H](CO)[C@@H](O)[C@@H](O)[C@@H]3O)[C@H]21 | x | x | 13%[21.4 µM] | x | 11%[21 µM] | 9%
CCOCCCN1C(=O)CN(C2CCCCCC2)C(=O)C1c1ccc(OC)cc1 (centres undefined) | 7.9µM* | u | -11% | -19% | 2% | 4%
CCC(CC)C(=O)Nc1ccc2nc(SCC(=O)N3CCOCC3)sc2c1 | u | u | -4% | x | 5% | -4%
COc1ccc(OC)c(CNc2ncnc3onc(-c4ccc(Cl)cc4)c23)c1 | 2.6µM* | 2.9µM* | 1% | x | 9% | -8%
O=C(Nc1ccc(F)cc1)C1C2CCC3C(CCC21)C3(Cl)Cl (centres undefined) | u | 18µM* | 1% | -1% | x | -19%
Cc1cccc(CN2CCN(C(=O)CCl)CC2)c1 | 15µM* | 16µM* | 4% | -2% | 0% | -11%
COC(=O)CC1Oc2cc3oc4c5ccccc5oc(=O)c4c3cc2O1 (centres undefined) | x | x | x | x | 2% | x
O=C(CN1Cc2ccccc2C1=O)Nc1cc(F)ccc1F | 6% | -5% | -4% | x | 4% | -6%
CCSc1ncc(Cl)c(C(=O)N(Cc2ccccc2Cl)C2CCS(=O)(=O)C2)n1 (centres undefined) | 18µM* | 15µM* | -6% | x | 9% | 15%
CCNc1ncc2nc(-c3ccc(Cl)cc3)c(=O)n(Cc3ccc(F)cc3)c2n1 | u | -11% | -7% | x | x | 5%
Cc1ccc(NC(=O)CSc2ccc(C(N)=O)cc2[N+](=O)[O-])cc1C | 10µM* | 16µM* | -4% | 3µM* | -5% | 22µM*
Cc1ccc(S(=O)(=O)OC[C@@H]2CN3[C@H](c4ccc(Br)cc4)[C@H](C)CC[C@H]3C(=O)O2)cc1 | x | x | x | x | 6%[21 µM] | x
COc1cc2c(cc1NC(=O)c1cc(-c3cccnc3)nc3ccc(C)cc13)oc1ccccc12 | 11µM* | u | 1% | 7% | 3% | 19%
COc1ccc(NC(=O)CN(C)C(=O)C2(c3ccccc3)CCCC2)cc1 | u | u | -8% | -16% | 0% | 6%
